This is a sample that favours compounds with a hit; in the whole collection about 7.8% have one here.
HCMV antiviral – blocks human cytomegalovirus replication; activity change, negative = inhibition, % at 57.5 µM; HFF cells, HCMV-luciferase reporter, 72 h; active compounds read low; 410,000 tested, 4.5% active; in the data active = activity change below about -60%; inconclusive = no clear call, values can overlap the other calls; inactive = above about -39%
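Two-dose cell screen: HFF monolayers treated with compounds and infected with luciferase-expressing HCMV at 1 PFU/cell, 72 h at 37C, then lysed for luciferase measurement.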
VACV Venus inh – inhibitors of vaccinia virus (Venus reporter). Potency, µM (titrated, usually from 36.5 µM), for the others: at the top dose activity change, negative = inhibition, actives largely listed as inhibitors. Vaccinia virus Venus reporter expression, fluorescence. 330,000 tested, 0.46% active; calls by dose curve; tested in A549 cells; note: potency is the fitted concentration of half-maximal effect; nearly all actives have a fitted effect of over 30% in size
VACV mCherry inh – vaccinia inhibition (mCherry reporter). Vaccinia virus mCherry reporter infection, fluorescence. Potency, µM (top dose mostly 36.5 µM), for inactives: at the highest dose activity change, negative = inhibition, usual class: inhibitors. 310,000 tested, 0.63% active. AID 720579; calls by dose curve; tested in A549 cells; note: potency is the fitted concentration of half-maximal effect; nearly all actives have a fitted effect of over 35% in size
HCV inh – HCV inhibition; Huh7.5.1 HCVcc-Cre infection, luciferase reporter, 44 h; Potency, µM (highest dose often 41.8 µM), for inactives: top-dose activity change, negative = inhibition, actives largely listed as inhibitors; 340,000 tested, 3.4% active; active = well fitted inhibition curve with a large enough effect; inconclusive = small, poorly fitted or top-dose-only effect, or another doubt; inactive = no such curve, though single readings can be large or run the other way; note: potency is the fitted concentration of half-maximal effect
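Cells seeded at 1,000/well and cultured 4 h, then compounds added followed by HCVcc-Cre virus (~0.5 moi). After 44 h further culture, luciferase substrate was added, plates held 15 min at room temperature, and luminescence read for 15 sec.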
MARV entry inh – inhibitors of Marburg virus binding or cell entry; Potency, µM (top dose mostly 37.8 µM), without a hit: at the top dose activity change, negative = inhibition, usual class: inhibitors; 300,000 tested, 1.8% active; Marburg virus pseudotyped entry inhibition, cell reporter; AID 540276; calls by dose curve; tested in HEK293 cells; note: potency is the fitted concentration of half-maximal effect
Lassa entry inh – Lassa virus entry inhibition. 300,000 tested, 1.2% active. Potency, µM (top dose mostly 37.9 µM), for the others: at the top dose activity change, negative = inhibition, hits mostly inhibitors. Lassa virus pseudotype entry inhibition, cell reporter; calls by dose curve; tested in HEK293 cells; note: potency is the fitted concentration of half-maximal effect; nearly all actives have a fitted effect of over 50% in size
An asterisk follows results filed as active; i = inactive; ? = inconclusive; · = no result shown; [ ] = remark or other dose. % is set by controls: 0 for no effect and ±100 for the full control effect.

SMILES | HCMV antiviral | VACV Venus inh | VACV mCherry inh | HCV inh | MARV entry inh | Lassa entry inh
COc1ccc(NC(=O)Nc2cccc(C(F)(F)F)c2)cn1 | -63* | ? | ? | ? | -26%[46.1 µM] | ?
Cc1ccc(S(=O)(=O)NCc2ccncc2)cc1C | -68* | -22% | i | 2.2µM* | ? | ?
OC1(c2ccccc2)CCN(Cc2ccccc2)C2CCCCC21 (stereo not given) | -32 | ? | -9% | 13% | 8.9µM* | ?
O=C(N/N=C1\CC(c2ccccc2)Oc2ccccc21)c1ccc(O)cc1 (stereo not given) | ? | -10% | ? | 5% | -1%[46.1 µM] | ?
COc1cc(OC)c2c(-c3ccccc3)cc(=O)oc2c1C(CC(=O)N1CCOCC1)c1ccc2c(c1)OCO2 (stereo not given) | -94* | -18% | -7% | ? | · | ·
CCCc1ccc(-c2cc(C(=O)N/N=C/c3ccc([N+](=O)[O-])o3)c3ccccc3n2)cc1 | ? | ? | ? | 10µM* | 7.1µM* | 5.6µM*
Cc1nc(Cl)c(C(=O)NCc2ccccc2)c(C)c1[N+](=O)[O-] | ? | -15% | -1% | 12% | 0%[46.1 µM] | -12%[46.1 µM]
COc1cc(-c2cc(=O)c3c(O)cc(O)cc3o2)cc(OC)c1OC | 10 | · | · | · | · | ·
Cc1cc(N/N=C/c2ccc(O)c(C)c2O)nc(-c2ccccc2O)n1 | -103* | 13µM* | 10µM* | ? | ? | ?
CCc1ccccc1NC(=O)C1COc2ccccc2C1 (stereo not given) | -9 | -1% | 1%[7.34 µM] | · | · | 9%[46.1 µM]
Cc1ccc(C)n1C1C(=O)N(C)c2ccc(F)cc21 (stereo not given) | 26 | · | · | · | · | ·
CC(=O)Nc1ccc2nc(SCC(=O)Nc3ccc(N4CCOCC4)c(Cl)c3)sc2c1 | -36 | · | · | ? | -2% | -16%
O=[N+]([O-])c1ccc2c(c1)C(=NO)c1cc(F)ccc1-2 | -95* | -7% | i | ? | -17% | -5%
Nc1cc2c(cc1Br)[nH]c(=O)c1ccccc12 | -89* | ? | ? | ? | ? | ?
Cc1cc2ccccc2n1-c1ccc(C(=O)N2CCC(C(=O)NCc3ccc(F)cc3)CC2)s1 | -21 | -24% | -22% | · | · | ?
ClC1=C(Cl)[C@]2(Cl)[C@@H]3[C@H]4C[C@H]([C@@H]5O[C@H]45)[C@@H]3[C@@]1(Cl)C2(Cl)Cl | · | 0% | i | · | · | ·
COc1ccc(NS(=O)(=O)c2cc(NC(=O)C3CCCO3)ccc2N2CCCCC2)cc1 (stereo not given) | -64* | -9% | -16% | ? | ? | ?
N#CCC(=O)N/N=C/c1c(-c2ccccc2)n(-c2ccccc2)c2ccccc12 | 5 | -1% | i | 14µM* | ? | ?
CCOC(=O)N1CCN(C(=O)N2CCOCC2)CC1 | 2 | -8% | -10% | 6% | 8% | 21%
NC(=S)NN=Cc1nccc2c(C(F)(F)F)cccc12 | -74* | ? | ? | · | · | ·
Cc1cc2c(cc1Cl)N(C(=O)Nc1ccnc3ccccc13)CC2 | · | · | · | · | ? | -6%
CC(=O)Nc1ccc(C(=O)NNS(=O)(=O)c2ccc(C)cc2)cc1 | ? | -6% | i | 7% | -6%[46.1 µM] | -24%
O=C(NCC(=O)N1CCCCC1)c1sc2ccccc2c1Cl | 18 | · | · | 2% | · | ·
Cc1noc(/C=C/c2nn(C)cc2Cl)c1[N+](=O)[O-] | -98* | · | · | ? | · | ·
O=C(Nc1cccc2ncccc12)c1cccc(Br)c1 | -13 | -16% | -5% | -15% | -27%[46.1 µM] | -6%[46.1 µM]
SMILES | HCMV antiviral | VACV Venus inh | VACV mCherry inh | HCV inh | MARV entry inh | Lassa entry inh
Cc1[nH]c2ccccc2c1CCNC(=O)c1ccc2c(c1[N+](=O)[O-])C(=O)c1ccccc1C2=O | -75* | 127% | 1% | ? | ? | ?
Cc1cccc(Oc2nc3ccccn3c(=O)c2/C=C(\C#N)C(=O)NC2CCS(=O)(=O)C2)c1 (stereo not given) | 20 | -9% | 0% | -2% | -13% | 0%
Cc1ccccc1C(=O)NC1CCN(CC(=O)Nc2c(C)cccc2C)CC1 | 13 | · | · | -10% | -8% | -2%
COc1ccc(C2=C[C@H](c3cccc(OC)c3)n3nnnc3N2)cc1 | · | · | · | · | -14%[46.1 µM] | ·
Cc1ccc(OC2CCN(C(=O)[C@H]3O[C@@H](n4ccc(=O)[nH]c4=O)[C@H](O)[C@@H]3O)CC2)cc1 | -15 | -6% | -8% | · | · | ·
Cn1c2c(c(=O)n(C)c1=O)C(c1ccccc1OC(F)F)C1=C(CCCC1=O)N2 (stereo not given) | -1 | · | · | 2.8µM* | -3% | 15%
O=S(=O)(O)c1nc2ccccc2n1Cc1ccccc1 | -13 | -2% | -10% | 5% | ? | 18%
O=C(c1cn(-c2ccccc2)nc1-c1ccccc1)N1CCOCC1 | 29 | · | · | -5% | 9% | 5%
CCOCCCNC(=O)C(NC(=O)C1CCC(C)CC1)C(C)C (stereo not given) | -1 | -11% | -6% | · | 1%[46.1 µM] | 6%[46.1 µM]
Cc1ccc(NS(=O)(=O)c2ccc3c(c2)NC(=O)CCS3)cc1C | ? | 0.89µM* | ? | -9% | · | -22%[46.1 µM]
Fc1ccccc1CNC(=S)NC1CCCCC1 | · | -10% | -7% | ? | ? | ?
COc1ccccc1CNC(=S)NC1CCCCC1 | -74* | -26% | -13% | -27% | ? | 8.9µM*
CNC(=O)CSc1nc(-c2ccccc2)c(-c2ccccc2)o1 | -28 | · | · | -22% | -26% | -4%
Cc1cccc(OCC(=O)Nc2nnn(C)n2)c1C | -102* | -23% | -35% | 3% | -19% | 26%
COc1ccccc1N(C)S(=O)(=O)c1ccc(C(=O)O)cc1 | ? | 1% | i | 6% | 19%[46.1 µM] | 4%[46.1 µM]
Cc1ccc(NC(=O)c2ccc([N+](=O)[O-])o2)c(C)c1 | -25 | · | · | 14µM* | · | ·
Cc1ccc(C(=O)N/N=C\c2ccc(-c3ccc(Cl)c(Cl)c3)o2)cn1 | ? | ? | -18% | -8% | ? | ?
C[C@@H]1CN([C@H](C)CO)C(=O)c2cc(NC(=O)Cc3ccccc3)ccc2O[C@H]1CN(C)Cc1ccc(Oc2ccccc2)cc1 | 53 | ? | ? | 11µM* | · | ·
CC1(C(=O)NS(=O)(=O)c2ccc(C#N)cc2)CCN1C(=O)C1CCCCC1 (stereo not given) | 28 | 2% | 8% | · | · | ·
O=c1cc(CO)oc(C(Nc2ccccn2)c2ccccc2Cl)c1O (stereo not given) | 6 | -22% | -12% | 2% | -16%[46.1 µM] | -15%[46.1 µM]
CCN(CC)c1ccc(NC(=O)C2COc3ccc(OC)cc3C2)c(C)c1 (stereo not given) | -79* | ? | ? | · | · | ?
CC(=O)c1c(C)[nH]c(C(=O)Nc2nccs2)c1C | 55 | ? | -3% | 10µM* | ? | ?
CCOC(=O)Cn1c(S(=O)(=O)Cc2ccc(F)cc2)nc(-c2ccccc2)c1-c1ccccc1 | -78* | -13% | ? | ? | 4.1µM* | 2.6µM*
Cc1cccc(NC(=S)N2CCN(C(=O)c3ccco3)CC2)c1 | -19 | 6% | -18% | -2% | -14%[46.1 µM] | -28%[46.1 µM]
